# Sampled rows, rich in hits. Any-hit rate of the full collection: about 2.1%.
# aDG glyco up – increases alpha dystroglycan glycosylation | Pro5-aDG cells, alpha-DG glycosylation AlphaScreen (IIH6); 0% Pro5, 100% B10-LARGE cell signal | activation, % at 10 µM | hit rate 0.22% among 360,000 | AID 624168;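 active = activation of at least 8% versus controls, or a plate z-score of at least 8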;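 also: Pro5 are CHO cells carrying HIG-tagged alpha-DG that lacks glycosylation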
# GalR3 antagonist – blocks the human galanin receptor 3. O60755. HEK293 GalR3-CNG cAMP membrane potential fluorescence; galR3 body fused to GalR1 C-terminus. inhibition, % at 3 µM. hit rate 0.44% among 360,000. AID 651719;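 active = inhibition above the screen-wide average plus 3 SD, cut at about 13% in these data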;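 also: forskolin and galanin both at EC90 stimulate the cells; cAMP rise reported by CNG channel membrane potential dye signal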
# Target sequence (O60755 1-299 limits assumed): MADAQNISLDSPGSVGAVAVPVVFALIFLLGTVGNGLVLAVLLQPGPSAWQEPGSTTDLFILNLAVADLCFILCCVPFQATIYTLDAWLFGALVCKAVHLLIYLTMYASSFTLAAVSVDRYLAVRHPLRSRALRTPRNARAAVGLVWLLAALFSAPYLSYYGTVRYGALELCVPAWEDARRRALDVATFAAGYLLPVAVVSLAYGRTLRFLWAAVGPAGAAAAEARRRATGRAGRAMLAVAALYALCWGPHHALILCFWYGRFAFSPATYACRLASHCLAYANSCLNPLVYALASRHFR
# HIV Env fusion – inhibitors of HIV Env-mediated cell fusion; inhibition, % at 12.3 µM; hit rate 1.1% among 360,000; HeLa-JRFL Env/CEM21 cell fusion, luciferase;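 active = mean replicate inhibition score of at least 50 and every replicate individually at or above 50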
# COUP-TFII inh – inhibitors of human COUP-TFII (NR2F2); P24468; HEK293T NGFI-A luciferase reporter, luminescence; inhibition, % at 8.6 µM; hit rate 0.7% among 370,000;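 active = inhibition above a per-plate cutoff, mean inhibition of test wells between control levels plus 3 SD, cut at about 38% in these data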;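 also: cells cotransfected with COUP-TFII expression vector driving the NGFI-A reporter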
# Gli-Sufu block – blocks Gli-Sufu signaling in a luciferase reporter | Sufu-KO-LIGHT fibroblasts, Gli luciferase reporter luminescence | inhibition, % at 5 µM | hit rate 0.74% among 340,000 | AID 588413;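 active = inhibition above about 55%, limit read from the data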
# Gli antag conf – confirmation of Gli-SUFU pathway antagonists. shares compounds with Gli-Sufu block. Sufu-KO-LIGHT cells, Gli luciferase reporter, luminescence. inhibition, % at 5 µM. hit rate 40% among 2,500. AID 602428;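 active = mean inhibition at 5 µM reaching about 45%, limit read from the data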
# Gli cytotox – cytotoxicity counter-screen for Gli-SUFU antagonists. shares compounds with Gli-Sufu block. Sufu-KO-LIGHT cells cytotoxicity, ATP luminescence. cytotoxicity, % at 5 µM. hit rate 32% among 2,500;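 active = mean cytotoxicity at 5 µM above about 25%, limit read from the data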;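 also: cells exposed to compound overnight for roughly 16 to 18 hours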
# Wnt3a counter – inhibits Wnt3a reporter, counter-screen for Gli-SUFU antagonists; shares compounds with Gli-Sufu block; Wnt-LIGHT cells, Wnt3a-driven luciferase reporter, luminescence; inhibition, % at 6.25 µM; hit rate 20% among 2,500; AID 651995;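 active = mean inhibition above about 25%, limit read from the data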
# Numbers stand for hits; – = inactive; · = no result given.
SMILES,aDG glyco up,GalR3 antagonist,HIV Env fusion,COUP-TFII inh,Gli-Sufu block,Gli antag conf,Gli cytotox,Wnt3a counter
O=C(C[C@@H]1C=C[C@H](NC(=O)c2ccccn2)[C@H](CO)O1)NCc1cc(F)cc(F)c1,·,·,–,·,·,·,·,·
O=C(C[C@@H]1C[C@@H]2c3cc(NS(=O)(=O)c4ccc(F)cc4)ccc3O[C@@H]2[C@@H](CO)O1)NCCc1ccccc1,·,·,–,·,·,·,·,·
COc1ccccc1NS(=O)(=O)c1ccc2oc(SCc3ccc(C#N)cc3)nc2c1,–,–,58.2,–,–,·,·,·
C[C@H](CO)N1C[C@H](C)[C@H](CN(C)C(=O)Cc2ccncc2)Oc2ncc(C3=CCCC3)cc2C1=O,·,·,–,·,·,·,·,·
C[C@H](CO)N1C[C@H](C)[C@@H](CN(C)C(=O)Cc2ccccc2)Oc2ncc(C#CCN(C)C)cc2C1=O,·,·,–,·,·,·,·,·
Cc1noc(C)c1S(=O)(=O)N(C)C[C@H]1Oc2ccc(NS(=O)(=O)c3ccc(F)cc3)cc2CC(=O)N([C@H](C)CO)C[C@H]1C,·,·,–,·,·,·,·,·
N#Cc1ccc(Sc2nc3ccccc3[nH]2)cc1C#N,–,–,–,–,92,–,–,–
COc1cc(C)ccc1OCC(=O)OCC(=O)c1[nH]c(C)c(C(C)=O)c1C,–,–,–,–,–,·,·,·
Cc1nn(Cc2ccc(Cl)cc2)c(C)c1NC(=O)Cn1nc([N+](=O)[O-])c(Cl)c1C,–,–,·,–,–,–,–,–
Cc1ccc(-c2nc(N)sc2CC(=O)OCC(=O)NCCC(C)C)cc1,–,–,·,–,58,–,–,31
Cc1ccc(S(=O)(=O)Nc2cccnc2)cc1,–,–,–,–,–,·,·,·
